From PubChem BioAssay (Tox21)
Inconclusive results are not listed. Where a call stands in place of a potency, no number is given. Activity calls are given as the source filed them. Calls come from the whole dose curve; as a rule, active = well fitted cell-killing curve with a large enough effect in the repeat runs; inconclusive = weak or mixed curves, or effect the other way; inactive = flat fitted curve, though single readings scatter.

Assay: qHTS assay to identify small molecule that activate the aryl hydrocarbon receptor (AhR) signaling pathway - cell viability counter screen (AID 743086);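 note: HepG2 liver cells carrying the AhR DRE luciferase reporter; nearly all actives have a fitted effect of over 45% in size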
Conditions: HepG2-AhR-luc viability, CellTiter-Fluor, 24 h; series mostly up to 70.3 µM
Description: U.S. Tox21 Program National Center for Advancing Translational Sciences [NCATS] NIH Chemical Genomics Center [NCGC] U.S. Environmental Protection Agency [EPA] National Institutes of Environmental Health Sciences [NIEHS] National Toxicology Program [NTP] U.S. Food and Drug Administration [FDA] Tox21 Assay overview: The Aryl hydrocarbon Receptor (AhR), a member of the family of basic helix-loop-helix transcription factors, is crucial to adaptive responses to environmental changes. AhR mediates cellular responses to environmental pollutants such as aromatic hydrocarbons through induction of phase I and II enzymes but also interacts with other nuclear receptor signaling pathways A cell based HepG2-AhR-luc assay (HG2L7.5c1 cell line, developed by Dr. Michael S. Denison, University of California at Davis) was used to assess the activation of AhR. HepG2 (human hepatocellular carcinoma) cells were stably transfected with an Ah receptor-responsive firefly luciferase reporter gene plasmid containing 20 dioxin responsive elements and luciferase reporter gene. Increased luciferase activity can be used to identify the compounds that induce AhR activation. The cytotoxicity of the compounds screened against the HepG2-AhR-luc cell line was tested in parallel by measuring the cell viability using CellTiter-Fluor assay in the same wells.
Tox21 Assay Protocol Summary: 4000 cells in 5 uL/well were dispensed into white wall/solid bottom 1536-well plates using a Multidrop Combi (Thermo Fisher Scientific Inc., Waltham, MA) dispenser. After the assay plates were incubated at 37C for 5 h, 23 nL of compound or DMSO vehicle was transferred to the assay plates by a pintool station (Kalypsys, San Diego, CA). The plates were incubated at 37C for 24 hr. For cell viability measurement, 1 ul/well of CellTiter-Fluor reagent (Promega, Madison, WI) was added into the assay plates using a Flying Reagent Dispenser (FRD) (Aurora Discovery, CA),and then the assay plates were incubated at 37C for 30 min. The fluorescence intensity in the plates was measured using a ViewLux plate reader (PerkinElmer, Shelton, CT), followed by the addition of 4 uL of ONE-Glo Luciferase Assay reagent (Promega) using an FRD (Aurora Discovery). After the assay plates were incubated at room temperature for 30 min, luminescence intensity was measured using a ViewLux plate reader (Perkin Elmer).

Structure (SMILES)	Potency
CO[C@@]1(NC(=O)Cc2cccs2)C(=O)N2C(C(=O)O)=C(COC(N)=O)CS[C@@H]21	inactive
CCCCOC(=O)[C@H](C)O	inactive
COS(=O)(=O)O	inactive
CC12CCC(C1)C(C)(C)C2O (stereo not given)	inactive
COP(=O)(O)OP(=O)(O)OC	inactive
Cn1nnc2c(C(N)=O)ncn2c1=O	inactive
O=C1CCC(=O)N1Cl	inactive
O=C(NCN1CCOCC1)c1cnccn1	inactive
CCc1occc(=O)c1O	inactive
CC1c2ccccc2CN1NC(=O)c1ccc(Cl)c(S(N)(=O)=O)c1 (stereo not given)	inactive
Cc1ccccc1C(N)=O	inactive
CC1(C)O[C@H]2CC(=O)OC[C@]23[C@H]2CC[C@@]4(C)[C@H](c5ccoc5)OC(=O)[C@H]5O[C@]54[C@]2(C)C(=O)C[C@@H]13	inactive
NCc1ccc(S(N)(=O)=O)cc1	inactive
N#CCC(=O)NN	inactive
Cc1ccc(C(=O)O)cc1[N+](=O)[O-]	inactive
CC(O)COC(C)(C)C (stereo not given)	inactive
Cc1ccc(C(C)NC(=O)[C@@H](NC(=O)OC(C)C)C(C)C)cc1 (stereo not given in full)	inactive
C[C@H]1[C@@H](c2ccccc2)NC(=O)N1C	inactive
CCCCCCCCCCCCCCCCCCOCCO	inactive
CCO	inactive

Structure (SMILES)	Potency
CC1(C)Oc2ccc(C#N)cc2[C@@H](N2CCCC2=O)[C@@H]1O	inactive
CC(S)C(C)S (stereo not given)	inactive
O=C(CN1CCNCC1)NC1CCCCC1	inactive
O=Cc1ccccc1Cl	inactive
CC(=O)CC(=O)Nc1ccc(C)cc1C	inactive
COC(=O)c1cccc(Cl)c1	inactive
CC1=C(C(=O)O)N2C(=O)[C@@H](NC(=O)[C@H](N)c3ccccc3)[C@H]2SC1	inactive
Cc1ccc2c(c1)C(=O)c1ccccc1C2=O	inactive
CCCCCCCCCOC(=O)c1ccccc1C(=O)OCCCCCCCCC	inactive
CCCCCCC1(C)CCC(=O)O1 (stereo not given)	inactive
CCOC(=O)CC1(C)OCC(C)O1 (stereo not given)	inactive
CC1=C(C(=O)O)N2C(=O)[C@@H](NC(=O)[C@H](N)C3=CCC=CC3)[C@H]2SC1	inactive
CCCCCC(C)O (stereo not given)	inactive
CNCCS(=O)(=O)O	inactive
CC(=O)O[C@@H]1CC2CCC1(C)C2(C)C (stereo not given in full)	inactive
CCCCOC(=O)C(C)O (stereo not given)	inactive
C=CCCCC	inactive
Fc1ccccc1	inactive
CC(=O)Nc1ccc(OC(=O)c2ccccc2OC(C)=O)cc1	inactive
COC(=O)c1ccccc1C(=O)O	inactive
